Molecules are shown by their SMILES. Screen size: about 52,000 compounds; about 4,300 (8.3%) were called active. The full list was thinned out, with actives kept by preference. Unmarked numbers belong to inactive results. Rule as the data show it: active = survival mostly below about 52% (no sharp cut-off); inactive = mostly above about 56%.

For the experiment, the system named is DeltatarO mutant. Briefly: growth inhibition of S. aureus wild type versus tarO mutant, primary screen, teichoic acid synthesis inhibitors, RN4220, OD600 (AID 463173). The settings on record: OD600, 18 h, stronger effect = lower value, screened at 18.75 µg/mL (by protocol).
For `N#Cc1c2c(c(N3CCOCC3)[nH]c1=S)CCCC2`, the survival is 94%.

Consider `Cc1ccc(-c2n[nH]c3c2C(c2cccc(O)c2)N(c2ccc(C(=O)O)cc2)C3=O)cc1` (centres undefined), for which the survival was 86%.

As for `Cc1nn(S(=O)(=O)c2ccc(F)cc2)c(C)c1S(=O)(=O)N1CCCCC1`, the survival is 72%.

With `COc1ccc(CCCc2nnc(SCC(=O)Nc3cccc(F)c3C)o2)cc1`, the survival was 39% (active).

With `COc1ccc(NC(=O)Cn2c(=O)n(-c3ccccc3)c(=O)c3c4c(sc32)CCCC4)cc1`, the survival was 98%.

On to `Cc1ccccc1OCCn1c(-c2ccc(Cl)cc2)nc2ccccc2c1=O`, for which the survival is 57%.

On to `COc1cc2[nH]c(=O)n(Cc3ccc(C(=O)N4CCN(c5cc(Cl)ccc5C)CC4)cc3)c(=O)c2cc1OC`, for which the survival was 58%.

For the molecule `CC(C(=O)Nc1cc(C(F)(F)F)ccc1Cl)n1nnc2sc3c(c2c1=O)CCCC3` (centres undefined), the survival was 53% (active).

Turning to `CCOC(=O)c1cc(-c2ccc(C)cc2)n(CC(=O)Nc2ccc(OC)cc2OC)c1C`, the survival was 97%.

Take `CC(C)c1ccc(/C=C(\C#N)c2nc(-c3ccc(O)cc3)cs2)cc1`: the survival was -1% (active).

For `CCCC(CCC)C(=O)Nc1ccc(NC(=O)c2ccco2)cc1`, the survival is 98%.

As for `O=C(COC(=O)c1cc(-c2cccs2)nc2ccccc12)c1ccccc1`, the survival is 45%.

Consider `Cn1ccc2cc(S(=O)(=O)N3CCCN(C(=O)Nc4ccccc4Br)CC3)ccc21`, for which the survival was 67%.

As for `Cc1ccc(Cl)cc1Nc1nn2c(=O)c3ccc(C(=O)N4CCCC(C)C4)cc3nc2s1` (centres undefined), the survival is 73%.

Turning to `COc1ccc(C(CC(=O)NCc2ccccc2Cl)N2Cc3ccccc3C2=O)cc1OC` (centres undefined), the survival was 80%.

On to `CCOC(=O)Cn1c(=O)n(-c2ccccc2OC)c2nc(-c3ccc(C(C)C)cc3)nc(C(N)=O)c21`, for which the survival is 86%.

`CCOC(=O)c1cc(-c2ccc(C)cc2)n(CCC(=O)Nc2ccc(OC)c(OC)c2)c1C`: the survival is 52% (active).

On to `Cc1ccc(NC(=O)/C(C#N)=C/c2ccc(C(C)C)cc2)cc1C`, for which the survival was 81%.

For `COc1cc2c(C(=O)Nc3cc(OC)c(OC)c(OC)c3)cn(C)c(=O)c2cc1OC`, the survival is 63%.

For the molecule `O=C(NC1CCCCC1)c1cc2c(Cl)nc3ccccc3c2s1`, the survival is 80%.

With `CCCN1CCN(CCCNC(=O)c2cc3c(s2)-c2ccccc2OC3)CC1`, the survival was 85%.

As for `Cc1c(Cl)cccc1NC(=O)Cn1nc(C(F)(F)F)c2c1CCC2`, the survival was 73%.

For `COc1ccc(Cl)cc1NC(=O)c1c(NCc2sccc2C)sc2c1CCCC2`, the survival was 71%.

For `CCOc1ccc(Oc2nc(NCC(C)C)nc(N3CCOCC3)n2)nn1`, the survival was 79%.

For the molecule `CCCn1c(CN2CCN(c3ccc(OC)cc3)CC2)nc2c1c(=O)[nH]c(=O)n2C`, the survival was 91%.

In the case of `Cc1c(Cl)cccc1NC(=O)c1ccc2c(c1)nnn2C1CCCC1`, the survival was 108%.

For the molecule `COc1ccccc1CNC(=O)CCn1c(=O)c2cccn2c2cccnc21`, the survival is 80%.

As to `O=C(NCC(c1cccnc1)N1CCc2ccccc2C1)C(=O)Nc1ccccc1F` (centres undefined), the survival is 75%.

In the case of `CCc1ccc(NC(=O)CSc2ccc3nnc(CCNS(=O)(=O)c4ccc(OC)cc4)n3n2)cc1`, the survival was 81%.

Regarding `COc1ccccc1N1CCN(S(=O)(=O)c2c(C)sc3ncn(CC(=O)Nc4ccc(C)cc4Br)c(=O)c23)CC1`, the survival was 73%.

Turning to `COC(=O)CN(C#N)c1nc(SC)nc(N(C)C)n1`, the survival was 52% (active).

With `Cc1ccc(NC(=O)Cn2ccn(-c3ccccc3)c(=O)c2=O)cc1`, the survival was 56% (active).

For `CCOC(=O)C1CCN(c2c(C(=O)c3ccc(OC)cc3)cnc3ccccc23)CC1`, the survival was 125%.

With `O=C(CSc1nccn1-c1ccc(F)cc1)Nc1ccc(OC(F)(F)F)cc1`, the survival is 78%.

Turning to `Cc1ccc(-c2csc(/C(C#N)=C/c3ccccc3Cl)n2)cc1`, the survival was 21% (active).

As for `Cc1cccc(N2CCN(S(=O)(=O)c3cn(C)c(C)n3)CC2)c1C`, the survival was 0% (active).

Consider `CCc1ccc(CNC(=O)c2cc(-c3ccc(Br)s3)nc3ccccc23)cc1`, for which the survival was 60% (active).

For `O=C(/C=C/c1cn(CC(O)CN2CCc3ccccc32)c2ccccc12)c1ccc(Br)cc1` (centres undefined), the survival was 68%.

Regarding `CCOc1ccc(CCNC(=O)c2cc3sc(CC)cc3n2C)cc1OCC`, the survival was 55%.

Take `Cc1nc2c3ccccc3nc(NNC(=O)CCC(=O)N3CCN(c4cc(Cl)ccc4C)CC3)n2n1`: the survival is 55% (active).

Turning to `COC(=O)c1ccc(NC(=O)C(=O)NCCc2csc3nc(-c4ccccc4F)nn23)cc1`, the survival is 76%.

As to `COc1ccc(OC)c(NC(=O)N2CC3CCCN3c3ccccc32)c1` (centres undefined), the survival is 89%.

For `Cc1cc2oc(C(=O)N(Cc3ccc(Cl)cc3)Cc3ccco3)c(C)c2cc1Cl`, the survival was 64%.

Consider `Cc1cccc(CC(=O)NCCc2sc3nc(-c4ccc(F)cc4)nn3c2C)c1`, for which the survival was 91%.

Take `COc1ccc(CNC(=O)c2cc(-c3ccc(C)cc3)nc3n[nH]c(-c4ccc(Br)cc4)c23)cc1`: the survival is 74%.

Turning to `CCc1cccc(CC)c1NC(=O)Cn1nnc2sc3c(c2c1=O)CCCC3`, the survival was 142%.

For `COc1cc(NC(=O)CSc2ccc(-c3sc(C)nc3C)nn2)cc(OC)c1`, the survival was 6% (active).

For `S=c1[nH]nc(CCCOc2ccc(Cl)cc2Cl)o1`, the survival was 54%.

For `Cc1ccc(Cl)cc1NC(=O)c1ccc2nc(CCc3ccccc3)oc2c1`, the survival is 69%.

With `COc1ccc(-n2c(=O)c3c4c(sc3n(Cc3ccc(F)cc3)c2=O)CCCC4)c(OC)c1`, the survival is 47%.

For the molecule `Cc1ccc(S(=O)(=O)N(CCO)Cc2ccccc2)cc1`, the survival was 87%.

On to `Cc1ccc(-c2nc(C(=O)Nc3cccc(C#N)c3)c3n2CCCCC3)cc1`, for which the survival was 88%.

For the molecule `COc1cccc(N2CCN(C(=O)c3nn(C)c4c3CSc3ccc(C)cc3-4)CC2)c1`, the survival was 117%.

As to `Fc1ccc(NCc2ccccc2-c2nnc(-c3ccccc3Cl)o2)cc1Cl`, the survival is 77%.

Regarding `Cc1cc(C)n(-c2nc3ccccc3nc2N2CCN(c3cccc(C(F)(F)F)c3)CC2)n1`, the survival is 91%.

In the case of `Cc1cccc(CN2C(=O)c3ccccc3S(=O)(=O)c3ccc(C(=O)N4CCN(c5cc(C)ccc5C)CC4)cc32)c1`, the survival was 74%.

As for `CCOC(=O)c1cc2c(=O)n3ccccc3nc2n(C(C)C)c1=NC(=O)c1cc2ccccc2o1`, the survival is 25% (active).

Take `CN(c1ccccc1)S(=O)(=O)c1ccc(NC(=O)c2nc(S(C)(=O)=O)ncc2Cl)cc1`: the survival is -1% (active).

As for `Cc1c(C(=O)OC2CCC(C)CC2)[nH]c2c1C(=O)CC(c1ccc(N(C)C)cc1)C2` (centres undefined), the survival was 68%.

On to `COC(=O)c1c(N)n(-c2cc(Cl)cc(Cl)c2)c2nc3ccccc3nc12`, for which the survival was 44% (active).

Take `COc1ccccc1C(=O)NCc1ccc2c(c1)CCN2C(=O)c1cccc(C)c1`: the survival is 77%.

With `CCn1nc(-c2ccccc2)c(-c2ccccc2)c(C(=O)Nc2nc(C)c(C(C)=O)s2)c1=O`, the survival was 53%.

On to `COCCN(Cc1ccc(C)c(Br)c1)S(=O)(=O)c1ccc2[nH]c(=O)ccc2c1`, for which the survival was 20% (active).

Consider `COc1ccc(-c2nc(SCC(=O)NC3CCCC3)c(-c3ccccc3)[nH]2)cc1OC`, for which the survival was 65%.

For the molecule `Cc1ccc(C)c(CNC(=O)c2ccc3c(c2)nc2n3CCOC2)c1`, the survival is 67%.

For `Cc1ccc(S(=O)(=O)N2CCCc3cc(NS(=O)(=O)c4ccc(C)c(C)c4)ccc32)cc1`, the survival was 67%.

On to `COc1ccc(CC(=O)N2CCc3cc(OC)c(OC)cc3C2COc2ccc(F)cc2)cc1` (centres undefined), for which the survival was 67%.

`Cc1ccccc1Cn1c(C)c(CNCc2ccccc2)c(C(=O)O)c1C`: the survival was 84%.

Turning to `COc1cc(OC)c(N(C)C(=O)c2cc3c(s2)-c2ccccc2OC3)cc1Cl`, the survival is 60%.

Turning to `CCOCCCN1C(=O)c2[nH]nc(-c3ccccc3O)c2C1c1ccc(CC)cc1` (centres undefined), the survival is 39% (active).

In the case of `COc1ccc(-n2nc(-c3ccc(C)cc3)c3cnc4cc(F)c(F)cc4c32)cc1`, the survival was 88%.

With `O=C(Nc1c(-c2ccccc2)nc2ccccn12)c1ccc(Br)cc1`, the survival was 31% (active).

In the case of `O=C(Nc1cccnc1)c1cccc(C(=O)Nc2cccnc2)c1`, the survival was 79%.

Consider `Cc1ccc(Nc2c(-c3ccc(Br)o3)nc3ccccn23)cc1`, for which the survival was 112%.

On to `CC(C)Cn1c(=O)c2ccccc2n2c(CCC(=O)Nc3cccc(Cl)c3)nnc12`, for which the survival was 88%.

As for `O=C(CSc1oc(-c2ccc(F)cc2)nc1S(=O)(=O)c1ccc(Br)cc1)NC1CCCCC1`, the survival is 64%.

As for `Cc1cc(C)c(S(=O)(=O)NCC(c2ccco2)N2CCOCC2)c(C)c1` (centres undefined), the survival is 89%.

With `CCN1CCN(Cc2c(O)ccc3c(=O)c(Oc4ccccc4C(C)C)c(C(F)(F)F)oc23)CC1`, the survival was 51% (active).

As for `O=C(Cn1c(=O)ccc2cc(S(=O)(=O)N3CCCC3)ccc21)NCc1ccc(Cl)cc1`, the survival is 102%.

For `Cc1ccc(NC(=O)C2CCCN(c3ncnc4onc(-c5ccc(F)cc5)c34)C2)c(Cl)c1` (centres undefined), the survival is 71%.

For `COc1ccc(C(=O)Oc2c(Sc3ccccc3)c(C)nn2-c2ccccc2)cc1OC`, the survival was 47%.

In the case of `Clc1ccccc1CSc1nnc(C2CCNCC2)o1`, the survival was 89%.

With `CCc1ccc(C(=O)c2cn(CC(=O)Nc3cccc(OC)c3)c3cc4c(cc3c2=O)OCO4)cc1`, the survival was 72%.

For the molecule `C=CCn1cc(/C=C(/C#N)C(=O)OCC)c2ccccc21`, the survival was 83%.

With `CCOc1ccc(S(=O)(=O)N(CC(=O)NCc2ccccc2OC)c2ccccc2)cc1`, the survival was 37% (active).

Take `COc1ccccc1NC(=O)CN1C(=O)C(C)(C)c2ccccc21`: the survival is 85%.

In the case of `O=C(NC1CC(=O)N(c2ccc(F)cc2)C1)C(c1ccccc1)c1ccccc1` (centres undefined), the survival was 124%.

Turning to `CCn1c(=O)c(C(=O)Nc2ccc(Cl)cn2)c(O)c2ccccc21`, the survival is 95%.

Regarding `COc1ccc(-c2nnn(CC(=O)Nc3sc4c(c3C#N)CCCC4)n2)cc1`, the survival is 98%.

Turning to `CCOC(=O)c1cnc2c(C)c(Cl)ccc2c1NCCc1ccc(OC)c(OC)c1`, the survival was 17% (active).

As for `CCn1ccc2c(OCC(=O)NCc3ccccc3)cccc2c1=O`, the survival is 102%.

Regarding `CCOc1ccc(NS(=O)(=O)c2ccc3[nH]cc(C(=O)N(C)Cc4ccccc4)c(=O)c3c2)cc1`, the survival is 6% (active).

For the molecule `CC(=O)c1ccc(NC(=O)C(C)n2nc(-c3ccccc3)ccc2=O)cc1` (centres undefined), the survival was 32% (active).

As to `CCOC(=O)c1ccccc1NC(=O)N1CCOc2ccc(Cl)cc21`, the survival is 99%.

With `CCOc1ccccc1NC(=O)CCc1nc(-c2cccc(C)c2)no1`, the survival is 73%.

As to `Cc1ccc(NC2=C(c3ccc(C(F)(F)F)cc3)C(=O)c3ccccc32)cc1C`, the survival is 69%.

For the molecule `CCOc1ccc2[nH]c(=O)c(CN(Cc3ccccc3)C(=O)N3CCOCC3)cc2c1`, the survival was 105%.

In the case of `Cc1cc(C)c(Cn2c(C3CC(=O)N(c4ccc(F)cc4)C3)nc3ccccc32)c(C)c1` (centres undefined), the survival was 91%.

Regarding `O=C(CSc1ncn(-c2ccccc2)n1)c1ccc(Cl)cc1`, the survival is 74%.

Source of the values: PubChem BioAssay AID463173 (ICCB-Longwood Screening Facility, Harvard Medical School, 2010).
